Only some compounds are listed: those with a hit (about 17% of all), similar ones and a draw of the others.
TGFb inhibitor – blocks TGF-b signaling; HepG2 CAGA-GFP TGF-b/SMAD3 reporter, GFP fluorescence, 18 h; TGF-beta stimulated, 500 pg/mL final; 1.2% of 410,000 active; Potency, µM (series often up to 46.1 µM), for the others: at the highest dose activity, negative = inhibition, hits mostly inhibitors; note: % is set by controls: 0 for no effect and ±100 for the full control effect; nearly all actives have a fitted effect of over 65% in size
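Per well, imaged GFP fluorescence of HEPG2 CAGA-GFP cells gives the signal; cells get compound, then TGF-beta (500 pg/mL final), 18 h at 37 degrees C; %Activity versus -TGF-beta and +DMSO controls.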
ATXN2 expr inh – inhibitors of ATXN2 expression; HEK-293 ATXN2-luciferase reporter, luminescence, 24 h; 0.72% of 360,000 active; Potency, µM (top dose mostly 57 µM), inactives show at the top dose activity change, negative = inhibition, usual class: inhibitors; AID 1745845; note: % is set by controls: 0 for no effect and ±100 for the full control effect; nearly all actives have a fitted effect of over 55% in size
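ATXN2-luciferase reporter cells (luciferase flanked by upstream and downstream ATXN2 gene portions) were treated 24 h at 37 °C with compounds at up to 57 uM. SteadyGlo luminescence gave expression; GF-AFC fluorescence gave viability.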
DT40 TDP1 no CPT – qHTS for Inhibitors of human tyrosyl-DNA phosphodiesterase 1 (TDP1): qHTS in cells in absence of CPT; DT40 Tdp1-/- hTDP1 cells, no CPT, ATP luminescence, 48 h; Potency, µM (series often up to 46.2 µM), for the others: at the highest dose activity change, negative = growth inhibition, most hits filed as inhibitors; 15% of 420,000 active; AID 686978, 2013; note: % is set by controls: 0 for no effect and ±100 for the full control effect; nearly all actives have a fitted effect of over 55% in size
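Luminescent ATP content (CellTiter-Glo) served as the growth readout. Knockout chicken DT40 cells expressing human TDP1 were exposed to compounds without camptothecin for a minimum 48 hr at 37 °C.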
DT40 TDP1 CPT – DT40-hTDP1 cell growth loss with CPT | Potency, µM (doses to about 46.2 µM), for inactives: at the top dose activity change, negative = growth inhibition, usual class: inhibitors | 12% of 420,000 active | chicken DT40 Tdp1-/-;hTDP1 cells + 20 nM CPT, ATP luminescence, 48 h; note: % is set by controls: 0 for no effect and ±100 for the full control effect; nearly all actives have a fitted effect of over 55% in size
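Chicken DT40 Tdp1-/- cells complemented with human TDP1, 400 cells/well, exposed to compounds plus 20 nM camptothecin for at least 48 h at 37 C; viability read as ATP content by CellTiter-Glo luminescence.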
S2 tox – reduces viability in counter-screen for ATXN expression inhibitors; Potency, µM (top dose mostly 56.7 µM), usual class: cytotoxic; S2 cells (HEK-293 line with an ATXN2-luciferase reporter) viability, CellTiter-Fluor protease fluorescence, 24 h; 0.49% of 400,000 active; note: nearly all actives have a fitted effect of over 40% in size
HepG2 viability – counter-screen for TGF-b inhibitors: cytotoxicity in HepG2 cells | HepG2 CAGA-GFP viability, ATP luminescence, 18 h | Potency, µM (doses to about 46.1 µM), for the others: top-dose activity change, negative = cytotoxicity, usual class: cytotoxic | 0.76% of 410,000 active
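CellTiter-Glo luminescence gave cytotoxicity after 18 hours at 37 degrees C. The cells were HepG2 CAGA-GFP in 1% FBS DMEM, stimulated with 500 pg/mL TGF-beta after compound addition. %Activity was normalised to no-cell wells (complete cell-killing) and DMSO (no toxicity), and curves were fitted and classified.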
* = called active by the depositor; i = inactive; ? = inconclusive; . = not tested or not shown; [ ] = another dose, or the depositor's remark. Calls come from the whole dose curve; as a rule, active = well fitted curve in the direction sought with a large enough effect; inconclusive = small, poorly fitted or top-dose-only effect, or another doubt; inactive = no such curve, though single readings can be large; an effect the other way counts as inactive or inconclusive. Potency is the fitted concentration of half-maximal effect.

SMILES | TGFb inhibitor | ATXN2 expr inh | DT40 TDP1 no CPT | DT40 TDP1 CPT | S2 tox | HepG2 viability
COc1cc2c(cc1O)CCNC2C (configuration not stated) | . | . | 0% | 2% | . | .
c1ccc(C(c2ccccc2)c2ccncc2)cc1 | -8% | -16% | 21µM* | ? | i | -6%
COC(=O)C1=C(c2cc3ccccc3o2)C[C@@H]2CC[C@H]1N2C(=O)NC(C)C | 12% | -8% | 16µM* | 23µM* | i | 11%
Cc1cc(O)c2c(c1)OC(C)(C)C1=C2CC(C)CC1 (configuration not stated) | ? | -6% | -18% | ? | i | -35%
CC[C@H](C)C(=O)O[C@@H]1[C@H](O)[C@@H]2[C@H](CN3C[C@@H](C)CC[C@@H]3[C@@]2(C)O)[C@@H]2C[C@@]34O[C@@]5(O)[C@@H](OC(=O)[C@](C)(O)CC)CC[C@@]3(C)[C@H]5[C@H](OC(C)=O)[C@@H](OC(C)=O)[C@H]4[C@]12O | . | . | . | . | i | .
C=CCN1CC[C@]23c4c5ccc(O)c4O[C@@H]2C(=O)CC[C@]3(O)[C@H]1C5 | . | . | -11% | -3% | i | .
O=C1NC(=O)N(c2ccc(Cl)cc2)C(=O)/C1=C\c1ccc(Sc2nc3ccccc3[nH]2)o1 | -2% | -19%[11.3 µM] | ? | 16µM* | i | -4%
Nc1ccc(Cl)cc1C(=O)c1ccccc1F | . | 0% | . | . | i | .
CC12CN3CCN(C1)CC(C)(C3)C2=NN | 0% | 8% | -19% | 13% | i | -32%
C[C@H]1CC[C@@]2(NC1)O[C@@H]1C[C@H]3[C@@H]4CC[C@@H]5C[C@@H](O)CC[C@@]5(C)[C@@H]4CC[C@]3(C)[C@@H]1[C@@H]2C | . | . | . | . | i | .
OC1(c2ccc(Cl)cc2)CCN(Cc2c[nH]c3ccccc23)CC1 | ? | ? | 16µM* | 13µM* | i | -38%
O=C(Oc1c(Cl)cc(Cl)c2ccccc12)N1CCCCC1 | ? | 10% | ? | ? | i | -37%
C=C1CCN([C@@H](CC(C)C)C(=O)Nc2ccc(OC)cc2)S(=O)(=O)c2ccccc21 | 6% | 7% | 23µM* | ? | ? | -11%
Cc1cccc(N2C(=O)NC(=O)C3(Cc4cc(C)ccc4N(C)C3)C2=O)c1 (configuration not stated) | -21% | 8% | ? | 1% | i | -1%
Cn1c(=O)oc2cc(S(=O)(=O)N3CCCC(C(=O)Nc4ccccn4)C3)ccc21 (configuration not stated) | ? | -9% | -13% | ? | i | -35%
CC(N)C(=O)NC1C2C(=C(O)CC(O)C2O)C(=O)OC1(C)C(Cl)Cl (configuration not stated) | ? | 1.5µM* | 0.16µM* | 0.18µM* | ? | -4%
COc1ccc2cc1Oc1ccc(cc1)C[C@H]1c3cc(c(OC)cc3CCN1C)Oc1c(OC)c(OC)cc3c1[C@@H](C2)N(C)CC3 | -38% | ? | 23µM* | ? | ? | -22%
Cc1cccc(C)c1-n1nnnc1C(CCc1ccccc1)N1CCC2(CC1)C(=O)NCN2c1ccccc1 (configuration not stated) | 8% | 0% | ? | ? | ? | -7%
COc1cccc(C(c2nnnn2C(C)(C)C)N2CCC3(CC2)C(=O)NCN3c2ccccc2)c1OC (configuration not stated) | -30% | ? | ? | ? | . | 10%
C#CCOc1cc(C2C3=C(COC3=O)Nc3cc4c(cc32)OCO4)ccc1OC (configuration not stated) | ? | -24% | -61% | 21µM* | i | -4%
CCOC(=O)C1(CCOc2ccccc2)CCN(Cc2cnc(SC)nc2)CC1 | -14% | -32% | 18µM* | ? | i | -45%
COc1ccc(/C=C/C(=O)c2c(O)n(CCC3=CCCCC3)c(=O)[nH]c2=O)cc1 | -2% | ? | ? | 6.5µM* | i | -12%
CCCNC(=O)C1(C)CCN(Cc2ccc3ccccc3c2Br)C1 (configuration not stated) | -9% | -22% | ? | ? | i | -19%
Cc1c(C(=O)NCc2ccc(Cl)c(Cl)c2)sc(=O)n1Cc1ccc(S(=O)(=O)N(C)C)cc1 | ? | -20% | 15µM* | 8.2µM* | i | -22%
O=C1NC(=O)C(CCc2ccncc2)(Cc2cccc(Cl)c2Cl)C(=O)N1c1ccc(Br)cc1 (configuration not stated) | -10% | -6% | 5.8µM* | 4.6µM* | ? | -3%
SMILES | TGFb inhibitor | ATXN2 expr inh | DT40 TDP1 no CPT | DT40 TDP1 CPT | S2 tox | HepG2 viability
CCCNC(=O)c1c(N)n(Cc2ccco2)c2nc3ccccc3nc12 | -12% | -29% | ? | 23µM* | . | -28%
CCC(=O)OC1(c2ccccc2)CCN(C)CC1 | . | -12%[116 µM] | -5%[92.5 µM] | -11%[92.5 µM] | i | .
CCc1ccc(N2C(=O)NC(=O)C(CCc3ccncc3)(CCc3ccncc3)C2=O)cc1 | -6% | -3% | 6% | -7% | i | 5%
Cn1cc[n+](C)c1P(=S)(c1ccccc1)c1ccccc1 | -39% | . | 21µM* | 10µM* | i | -1%
COc1ccc(NC(=O)CCOc2cc(C)ccc2C)cc1S(=O)(=O)N1CCCCC1 | -20% | -24% | 21µM* | ? | ? | -22%
CN1C(=O)CN=C(c2ccccc2)c2cc(Cl)ccc21 | . | 31% | ? | ? | i | .
C[C@@H]1CN([C@H](C)CO)C(=O)CCCn2nncc2CO[C@@H]1CN(C)C(=O)Nc1ccc(N2CCCCC2)cc1 | -2% | 9% | ? | 3% | ? | -11%
O=C(c1ccc(Cl)cc1)C1CCCN(Cc2cccn2-c2cccnc2)C1 (configuration not stated) | ? | -31% | 13µM* | ? | i | -15%
CCOC(=O)C1(CCc2ccccc2)CCN(Cc2cccc3cnccc23)CC1 | -5% | -32% | ? | ? | i | 1%
CCCCC[C@@H](O)C1C(=O)OC(C)[C@H](O)/C=C/C=C/C=C/C=C/C=C(\C)C(O)C(O)C(O)C[C@H](O)C[C@H](O)C[C@H](O)C[C@H](O)C[C@@H]1O (some centres not stated) | . | . | 0% | 6% | i | .
NC(N)=N/N=C/c1ccc(N2CCOCC2)cc1 | -21% | . | 4.6µM* | 4.6µM* | . | -12%
CN(C)C(=O)Oc1noc2cc(Cl)ccc12 | 2% | -9% | -13% | -3% | i | -51%
COCC(=O)N1CCC2(CCCN(Cc3ccncc3)C2)CC1 | . | . | -11% | 4% | . | .
N#Cc1ccc(NC(=O)CN2C(=O)NC3(CCCCCCC3)C2=O)cc1Cl | ? | -22% | 7.3µM* | 12µM* | i | -34%
Nc1nnc(Sc2ncccc2[N+](=O)[O-])s1 | 0% | -12% | 16µM* | ? | i | -8%
CCOC(=O)c1ccc(N=C(CC)c2c(O)n(C)c(=O)n(C)c2=O)cc1 | 1% | -14% | 18µM* | ? | i | 4%
